Results on 66 sequences are retold here after PubChem BioAssay AID1159506 (National Center for Advancing Translational Sciences (NCATS), 2015).

In all, about 59,000 sequences were measured (the read-out: median about -0.00055, lowest 2% from about -2 on). This is one part of a sample in which the lowest values are shown more often than they occur.

A short description of this assay: Identification of proteins required for the processing of the EWS-FLI1 nascent transcript.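 Also: robust z of luciferase light less the median z of siRNAs with the same seed.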 As to conditions: TC32 Ewing sarcoma NR0B1-luc vs CMV-luc (EWS-FLI1 target promoter against control promoter), 48 h; screened at 20 nM (by protocol). In a few lines:
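Parallel TC32-NR0B1-luc and TC32-CMV-luc reverse transfections with 20 nM siRNA in RPMI-1640/10% FBS, luciferase measured 48 h later. Seed-adjusted z-scores from normalized, z-score-MAD transformed data; AllStars negative and siGL4 controls on each plate.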
Take UUCCGUUCCACCUCCAUCA against SPATC1: the seed-corrected z-score was -2.15. The result for UGACAAAUCACUGUAUGUC against ZIM2 reads -0.582; that for UGGAAUAUAAAACCCGUGC against FUNDC2P2, -0.0349; that for UUUAGAGGGACUCUUGUUU against HMGA2, -1.74. Take AAAUUUACCUAUGUUCUUC against PBX1: the seed-corrected z-score was 2.08. UCAGCGAACAUGUCCAGGG against CD2BP2 had a seed-corrected z-score of 0.587. With UCACAAUUUAGUGUAAUAG against ETFBKMT the figure was 0.195. With AUAAGGAUUACUAGUUUUG against CDK8 the figure was 0.165. With UUCGUGAACAGACAGAACU against OAS2 the figure was -0.385. As for UACUUGUGAUCAUCUAGAC against PSMD1, the seed-corrected z-score was -2.21. With UAUAUCUGCAACACGGUGG against SND1 the figure was 0.153. With UACAGUAUCAGCUUCUACA against LOC643855 the figure was 0.618; with UCCGGAAGUACUGUCGAAG against PPP2R1A, -0.186. With UGUUGUCAAAACCACUGCC against CTBP1 the figure was -1.98; with UUGUGGAACAUCAUGUCUU against ADCY6, 1.34; with UACUGAAGUAGUUAGGAUC against INO80C, 1.43.

Sequence UCCGGAUAUACUGUGCUUC against PCMTD2 gave a seed-corrected z-score of 0.0601. With AAAGCUAACAUAUUGUAGU against MSGN1 the figure was -0.0625; with UUUGUCGUCACUGUAUUCC against ING5, -0.505. The result for UGAUUUCUGACCUCCAUUC against TMEM43 reads 1.18; that for UACUUGGACAAGUCCAAGA against LSM7, 0.593; that for UCUGGUUCUUUGUAAAGGC against S100A11P1, -2.25. With UUCCAGGAUACUUUAAUCC against PON1 the figure was -0.178. Turning to UUAUCUUGCAGCAAAGCAC against LYZ, the seed-corrected z-score was -1.35. UAUAAGUAAGCCUAGCUUG against C16orf54: the seed-corrected z-score came out at 0.684. UUGGGAAGCAGGUGCAUGC against LAIR1 registered a seed-corrected z-score of -2.03. The result for UUCCGGAUAGCCUACAUCC against USP36 reads -0.445. The result for UCUUGUCGAAAAGCUCACC against KIAA1161 reads 0.789; that for UCCAUAUCCCAUGACAUGC against SLC17A6, -0.139. The result for UCUAGUACUACAUUGGCUU against FLJ32255 reads -1.66. For UAGCAGAUAGGUCUCAAUG against MYH11, the seed-corrected z-score was -0.244.

UUGUCUAAUGGUAAAGUGC against LDB2: the seed-corrected z-score is -0.144.

Consider UAACUAUAGUGGUUAGGUC against IL7R, for which the seed-corrected z-score was -0.304. Take AAUUUCUCCAGAAUCUAUG against TENM4: the seed-corrected z-score is -2.16. The result for AAAUCGUUAGUUGAGGAGC against USP53 reads 0.292. The result for UAGCUAUUACCUUACAUUG against HRG reads 0.409; that for UGAGCGAUUGUUAAAUGCC against ZNF781, -0.576. With UAGGUUGGAGAAUUGUUCC against T the figure was -0.372; with UCCGUUAUUAGCAUCUGCC against 6-Mar, -0.0888; with UUCUUUUCCACCUCCAUAG against HDGF, -12.4. In turn, UGUCUCUCAGGCAACAGGC against PROP1 returned a seed-corrected z-score of -0.922.

Regarding UUCUUAUCAGCAGCUAGUC against CKAP5, the seed-corrected z-score is -2.74. With UCGCUGAUCAGCAUGACCU against ITFG2 the figure was -0.4; with UCUUCAGCCGCAUCGAUCU against TNNI2, 0.556; with UAUAUGUCCGGGCGUGUUC against MAPK11, 0.187. With UACGUAGUCGUCAUCAUCU against FAM83G the figure was -0.453; with UGCUGAACUAGGGAAGUGC against MAGIX, -0.0881. With UGAGGACAUCGAAGAGGCC against HTR6 the figure was 1.21; with UUUGGGACAAGGCACAAGC against PRKCDBP, 0.468. Regarding UUAGAAAUGCAAAUAAACU against TMSB15A, the seed-corrected z-score turned out to be 0.478. The result for ACAGUGGUGAACGUGAUGC against JPX reads -2.26; that for UGAGCACAGAAAGUGGACC against SNRPD2P1, -0.553; that for UAUGUUGUGCGGCUCUCCC against SOX15, -2.31. UAUAGAUGCGAAUCCUUUC against C17orf97: the seed-corrected z-score was -0.421.

Take AAAUUUCACAGGUAAUAUG against OR13D1: the seed-corrected z-score is -0.485. The result for UAAUCGAAAAACUUCAAUG against CLN5 reads -0.147; that for UGUGGAAACAUUGAUCUGC against PRPF4, -1.56. Consider AUUCGAACAACAUUUCUUC against ANOS1, for which the seed-corrected z-score came to -0.592. With UGAGUGAUAGUCUAGACUC against SOX9-AS1 the figure was 0.0191. The sequence UUCCAGGUCACCAACCACC against IFITM5 yielded a seed-corrected z-score of -0.607. In the case of UGAGUUUCUCGCACGUCUC against WNT4, the seed-corrected z-score is -2.44. With UUCGGUCUCAGGACUAUUG against KAT6A the figure was 0.686; with UAGUCGAUUAAACAGAGCC against RBPJ, 0.0342. For UUUCAUCUGAAGACAGGAC against DDIT3, the seed-corrected z-score is -1.09. With AAAAUAGAGGUCACCAUAC against C1orf35 the figure was 0.456; with AAAGGCUUAAUUUUUACCU against TOMM7, 1.3.
